Screens deposited in PubChem BioAssay by National Center for Advancing Translational Sciences (NCATS).
HP1b chromo inh: HTS for Inhibitors of HP1-beta Chromodomain Interactions with Methylated Histone Tails; Chromobox protein homolog 1 (Homo sapiens), P83916; AlphaScreen HP1-beta / biotin-H3K9me3 peptide binding; Potency, µM (top dose mostly 114 µM), without a hit: at the highest dose activity change, negative = inhibition, hits mostly inhibitors; 390,000 tested, 0.56% active; AID 540317, 2011; also: potency is read from the fitted curve at half-maximal effect; nearly all actives have a fitted effect of over 70% in size
Target sequence (P83916 whole entry, looked up): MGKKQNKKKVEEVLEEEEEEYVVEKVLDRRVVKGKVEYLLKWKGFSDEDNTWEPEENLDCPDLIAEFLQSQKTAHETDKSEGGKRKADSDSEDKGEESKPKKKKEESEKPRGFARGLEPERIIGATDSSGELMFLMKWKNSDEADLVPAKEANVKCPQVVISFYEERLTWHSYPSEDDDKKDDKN
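AlphaScreen: HP1-beta (50 nM) preformed 30 min with biotin-H3(1-18)K9me3 peptide (50 nM) in PBS pH 7.4, 0.01% Tween-20. Compound added for 30 min at RT, then streptavidin donor/nickel chelate acceptor beads (10 ug/mL) for 30 min.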
G9a block: qHTS Assay for Inhibitors of Histone Lysine Methyltransferase G9a. 350,000 tested, 8.8% active. G9a H3K9 monomethylation, AlphaScreen, 2 h. Potency, µM (doses to about 102 µM), inactives show at the highest dose activity, negative = inhibition, actives largely listed as inhibitors. Histone-lysine N-methyltransferase EHMT2 (Homo sapiens), Q96KQ7; also: potency is read from the fitted curve at half-maximal effect; % is scaled to controls: 0 for no effect and ±100 for the full control effect; nearly all actives have a fitted effect of over 75% in size
Target sequence (Q96KQ7 913-1193 limits assumed): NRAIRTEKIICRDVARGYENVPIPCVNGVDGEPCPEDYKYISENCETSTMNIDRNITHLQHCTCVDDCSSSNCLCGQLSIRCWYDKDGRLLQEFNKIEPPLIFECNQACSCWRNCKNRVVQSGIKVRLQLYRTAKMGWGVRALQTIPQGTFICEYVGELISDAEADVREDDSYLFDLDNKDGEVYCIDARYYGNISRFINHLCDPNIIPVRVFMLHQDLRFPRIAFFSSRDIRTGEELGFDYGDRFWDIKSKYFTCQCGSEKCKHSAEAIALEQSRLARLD
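Using a bead-based AlphaScreen, monomethylated H3K9 product from 2 h room-temperature reactions (G9a 20 nM, peptide 500 nM, SAM 20 uM) was detected with 0.5 ug/mL rabbit anti-H3K9me1 antibody.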
CtBP-E1A blk: qHTS Assay for Inhibitors of the CtBP/E1A Interaction | CtBP / adenovirus E1A interaction (AlphaScreen) | activity change, % (test concentration not listed) | 340,000 tested, 0.49% active | AID 651724, 2012 | AlphaScreen GST-E1A/His-CtBP binding, 1536-well; active compounds read low; in the data active = activity change below about -65%; inconclusive = mostly about -30% to -63%; also: % is scaled to controls: 0 for no effect and ±100 for the full control effect
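GST-E1A and His-tagged CtBP (125 nM each as 5X stock) were preincubated with pin-transferred compound for 2 h at 37 °C in the dark, then glutathione donor and nickel acceptor beads were added for 1 h before AlphaScreen reading.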
JMJD2A Tudor: qHTS Assay for Inhibitors of JMJD2A-Tudor Domain; Potency, µM (highest dose often 114 µM), for inactives: at the top dose activity change, negative = inhibition, most hits filed as inhibitors; AlphaScreen JMJD2A-Tudor / H3K4me3 peptide binding; Lysine-specific demethylase 4A (Homo sapiens), O75164; 390,000 tested, 4.4% active; also: potency is read from the fitted curve at half-maximal effect; % is scaled to controls: 0 for no effect and ±100 for the full control effect; nearly all actives have a fitted effect of over 50% in size
BAZ2B inh: qHTS Assay for Inhibitors of BAZ2B | Potency, µM (titrated, usually from 114 µM), inactives show at the highest dose activity change, negative = inhibition, hits mostly inhibitors | Bromodomain adjacent to zinc finger domain protein 2B (Homo sapiens), Q9UIF8 | AlphaScreen BAZ2B-H3K14Ac peptide displacement | 360,000 tested, 4.4% active; also: potency is read from the fitted curve at half-maximal effect; % is scaled to controls: 0 for no effect and ±100 for the full control effect; nearly all actives have a fitted effect of over 60% in size
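AlphaScreen displacement: compounds (up to 110uM) incubated 30 min at room temperature with a preformed 50 nM BAZ2B/50 nM biotinylated H3K14Ac peptide complex in PBS pH 7.4 with Tween-20. Donor and acceptor beads at 10 ug/mL final added, 20 min light-protected before reading.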
Six1-Eya2 blk: qHTS Assay for Inhibitors of the Six1/Eya2 Interaction; AID 651725, 2012; activity change, % (test concentration not listed); AlphaScreen GST-Six1/His-Eya2 binding, biochemical; active compounds read low; 360,000 tested, 0.56% active; in the data active = activity change below about -65%; inconclusive = mostly about -30% to -63%; also: % is scaled to controls: 0 for no effect and ±100 for the full control effect
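AlphaScreen luminescence read after one hour at 37 °C in darkness. Pin-transferred compounds met GST-Six1 and His-Eya2 protein (5X stock 250 nM/500 nM) plus glutathione donor and Ni-chelate acceptor beads (5X, 50 ug/mL).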
The depositor's hits bear a star; u = inconclusive; x = no result shown; [ ] = remark or other dose. The list is not random: actives were taken first. Their share in the collection is about 10%. Unless noted, calls follow the shape of the dose curve; as a rule, active = well fitted inhibition curve with a large enough effect; inconclusive = small, poorly fitted or top-dose-only effect; inactive = no such curve, though single readings can be large or run the other way.

SMILES	HP1b chromo inh	G9a block	CtBP-E1A blk	JMJD2A Tudor	BAZ2B inh	Six1-Eya2 blk
CCn1cc(CN2CCc3c([nH]c4ccccc34)C2c2cccc(OC)c2)c(C)n1 (stereo not given)	-20.6%	x	-12.3	u	79.4µM*	-8.3
O=C(CNC(=O)c1ccc(Cl)cc1)OC(C(=O)Nc1cc(C(F)(F)F)ccc1Cl)c1ccccc1 (stereo not given)	x	x	x	-7.5%	x	x
Cc1nc2ncnn2c(C)c1CCC(=O)NCc1ccc(Cl)cc1	25.7%	-2.1%[59 µM]	x	-7.4%	-4.3%	x
Cc1ccc(S(=O)(=O)Nc2ccccc2C(=O)OC(C)C(=O)Nc2ccc3ccccc3c2)cc1[N+](=O)[O-] (stereo not given)	-0.9%	50.1µM*	-8.8	-29.8%	-37.9%	1.5
COc1ccc(C2=C(C)C(N3CCC(C(=O)Nc4cc(C)ccc4C)CC3)=NS2(=O)=O)cc1	6.6%	11.2%[59 µM]	x	-5.3%	-11.8%	x
COc1cc(Cl)c(C)cc1NC(=O)c1c(C)oc2nc(C)nc(N3CCCC3)c12	51.6%	u	x	-26.2%	-25.4%[57.1 µM]	x
COC(=O)C1=C(C)N(Cc2ccccc2)C(=NCCc2c[nH]c3ccccc23)N[C@H]1c1ccccc1	-13.4%	-27.6%[12.7 µM]	-22.2	u	56.2µM*	-21.7
Cn1c(=O)c(-c2cc(Br)ccc2N)nc2ccccc21	-19.7%	50.1µM*	-20.1	u	-16.7%	-27.4
COc1ccc(N(C(=O)Cn2nnc3ccccc32)C(C(=O)NCc2ccco2)c2ccc(C)o2)cc1 (stereo not given)	-16.1%	50.1µM*	-12.8	-25.3%	44.7µM*	-0.6
Cc1ccc(C)c(Cn2c(=O)n(Cc3ccccc3)c(=O)c3c(C)c(C)sc32)c1	34.2%	-1.9%[59 µM]	x	-6.8%	0.6%	x
CCOc1ccccc1OCCN1CCC(Cc2ccccc2)CC1	-12.6%	15.8µM*	2.8	44.7µM*	56.2µM*	-15.1
Cc1cc(C)c(S(=O)(=O)Nc2ccc(-c3cn4ccccc4n3)cc2)c(C)c1	-10.3%	u	u	u	u	u
O=C1C(=O)c2ncccc2-c2cccnc21	x	-118.3%[2.33 µM]	x	x	x	x
Cn1c(Cn2c3ccccc3c3ccccc32)n[nH]c1=S	23.1%	7.94µM*	x	-9.6%	-3.5%	0.0
O=C(COC(=O)c1ccc(-c2ccc([N+](=O)[O-])cc2)o1)NC(=O)NC1CCCCC1	-10.8%	39.8µM*	-24.1	-31.4%	-6.1%	-24.1
CCOC(=O)C1(C)NC(c2cccs2)C2C(=O)N(c3ccc(OC)cc3)C(=O)C21 (stereo not given)	2.9%	4.0%	-5.6	10µM*	2.1%	-1.7
CC(=O)Oc1ccc(C(=O)OCC(=O)c2c(N)n(C)c(=O)n(C)c2=O)cc1OC(C)=O	21.5%	50.1µM*	-18.2	8.9%	-24.6%	-82.9*
Cc1c(C(N)=O)sc(N)c1C(=O)OC(C)C	-22.0%	39.8µM*	2.1	-16.0%	-23.8%	1.7
CCCNC(=O)c1cc2n(n1)CCCN(Cc1ccc(F)cc1)C2=O	15.0%	0.2%[59 µM]	x	-13.5%	-2.0%	x
O=c1[nH]c(-c2ccccc2)cs1	10.2%	-0.2%[59 µM]	-1.9	-12.2%	-6.4%	-0.1
CCOc1cc(/C=N/Nc2nc(-c3cccs3)c(NC(C)=O)s2)ccc1O	20µM*	20µM*	u	28.2µM*	39.8µM*	-15.8
COc1ccc(N2CCN(C(=O)C3CCCN(c4ncnc5c4nc4n5CCCCC4)C3)CC2)cc1 (stereo not given)	-1.9%	x	-28.6	u	28.2µM*	-10.5
O=C(CSc1nnc(-c2cccnc2)o1)Nc1nccs1	48.3%	21.4%	u	u	u	-71.5*
Nc1c(-c2nc(-c3ccccc3Cl)no2)nnn1-c1ccccc1C(F)(F)F	85.4%	26.1%[59 µM]	x	-11.0%	3.6%	x
CCNc1nc(C#N)nc(Nc2ccccc2)n1	19.8%[57 µM]	x	x	5.4%[57.1 µM]	x	x
SMILES	HP1b chromo inh	G9a block	CtBP-E1A blk	JMJD2A Tudor	BAZ2B inh	Six1-Eya2 blk
CCOc1ccc(NC(=O)CN(C)C(=O)c2ccc(N3CCCCCC3)c([N+](=O)[O-])c2)cc1OCC	-37.2%	12.8%[2.33 µM]	-3.4	50.1µM*	u	-25.6
CCCCN(C)CCNC(=O)c1cc(=O)[nH]c2ccc(S(=O)(=O)N3CCCCCC3)cc12	21.2%	5.6%[59 µM]	x	-19.9%	-1.9%	x
CN(C)c1cc(-c2ccc(Br)cc2)oc(=O)c1Cl	14.6%	50.1µM*	-4.9	-9.0%	u	-19.7
CCOc1ccc(-n2ccnc(SCC(=O)Nc3ccc(OC)cc3OC)c2=O)cc1	-14.5%	35.5µM*	1.8	u	u	-21.8
Cc1cc(Nc2cccc(C(F)(F)F)c2)nc2ccc(NC(=O)c3cncc(Br)c3)cc12	38.5%	17.8%[59 µM]	x	-3.3%	10.0%	x
O=C(NCC(c1ccco1)S(=O)(=O)c1cccs1)c1ccc(C(F)(F)F)cc1 (stereo not given)	27.1%[57 µM]	1.0%[59 µM]	x	-2.9%	3.0%	x
c1cc2c(cc1CN1CCN(C3CCCCCC3)CC1)OCO2	u	10µM*	-2.6	17.8µM*	17.8µM*	-0.4
CCNc1ccc(S(N)(=O)=O)cc1[N+](=O)[O-]	-1.5%	3.55µM*	12.0	0.0%	-5.7%	-4.5
COc1ccc(S(=O)(=O)NC(C)C(=O)Nc2cccc(C(C)=O)c2)cc1 (stereo not given)	11.5%	u	4.2	-15.4%	7.0%	15.2
O=C1C2CCCN2C(=O)N1CCCN1CCN(c2cccc(Cl)c2)CC1 (stereo not given)	32.5%	14.9%[59 µM]	-1.7	-12.8%	1.2%	-3.0
CCOC(=O)c1c(C)c(-c2ccccc2)n(CC(=O)N2CCCC2)c1C	27.4%	-19.5%	-0.7	-22.4%	-38.2%	-6.4
O=C(NC1CCCC1)C(c1ccncc1)N(CC1CCCO1)C(=O)Cn1nnc(-c2cccs2)n1 (stereo not given)	22.0%	50.1µM*	-9.5	-8.1%	10.9%	2.5
O=S1(=O)N=C(N(CCO)/N=C/C=C/c2ccccc2)c2ccccc21	13.1%	-8.3%[59 µM]	-89.0*	-24.2%	-19.6%	-84.8*
COC(=O)c1c(N)n(-c2ccc(OC)c(OC)c2)c2nc3ccccc3nc12	22.0%	10.9%[59 µM]	x	-5.5%	1.1%	x
COc1ccc(N=C2C(=O)Nc3ccc(C)c(Br)c32)cc1	u	11.2µM*	x	u	6.31µM*	8.7
Cn1c(CSCc2ccc(Cl)cc2Cl)n[nH]c1=S	3.4%	x	3.3	-29.1%	-7.1%	0.9
CC1=CC(C)(C)Nc2ccc(C)cc21	7.3%	44.7µM*	-0.3	u	50.1µM*	-12.7
CCOc1ccc(OCC)c(S(=O)(=O)NCc2ccccn2)c1	9.0%	-24.9%[59 µM]	8.0	89.1µM*	-6.1%	3.2
